Among the targets are SMC5; SLMAP; SMC2; SMAD4; SMYD3; SNRNP70; SNCG; SNN; SNRNP200.
Holding throughout (assay): pooled miR-30 sensor sort-seq; sequence = guide strand
Holding throughout (details): shRNA
Also: reference of the scale not given here.

In the test with SMC5, TTCATTGTCTTTGTGCTCCAGA yielded a sensor-assay potency score (higher = more potent) of 0.694.
With TTTAATGTTATAAATAATCTGG, the sensor-assay potency score (higher = more potent) in the test with SLMAP is -0.423.
Same read-out and setting: next, TTTGTTTACTTGTTCTAGCTAG: 0.257.
TTCTATAACATCTTGCTTCTGT yielded a sensor-assay potency score (higher = more potent) with SMC5 of 0.581.
TTTTTGTATTCATACATCCTGG: the sensor-assay potency score (higher = more potent) in the test with SMC2 is -0.581.
Turning to TAGAATGATATACATATCGATG, the sensor-assay potency score (higher = more potent) with SMAD4 was -1.35.
On the same count and under the same terms, next, TTAGCAACCAACCTTGTGCCTA: -0.621.
Consider TAACTTTCCGTGTATTCTCTGT, for which the sensor-assay potency score (higher = more potent) in the test with SLMAP is -0.472.
In the test with SMC2, TCTACCACCAATAACCACCTGC showed a sensor-assay potency score (higher = more potent) of 0.664.
On to TATAAATCTGTTTTAATCGGGT, for which the sensor-assay potency score (higher = more potent) in the test with SMC5 is -0.0428.
For the sequence TTGAACTTCCTTCCATACTTGC, the sensor-assay potency score (higher = more potent) with SMYD3 was -0.357.
On to TCGCTCGTGTTCGTACTCGATG, for which, in the test with SNRNP70, the sensor-assay potency score (higher = more potent) was -1.13.
Regarding TTCTCCTTGGTCTTGGCTCCCA, in the test with SNCG, the sensor-assay potency score (higher = more potent) was -0.654.
The same measure, in the same setting: as for TTGCGCACCACCCCGGAGGTGA, the figure is -1.19.
Same read-out and setting: as for TGCTTGGTCTTTTCCACCGCAC, the figure is -1.01.
Regarding TAAGCTCTGTCTCCACTTCTTG, the sensor-assay potency score (higher = more potent) in the test with SNRNP70 was -0.943.
The same measure, in the same setting: as for TTGCTGTCGCCGCTCAATCTTT, the figure is -1.5.
Consider TTCTCTCCACGCACGGTCCCTT, for which, in the test with SNN, the sensor-assay potency score (higher = more potent) is -1.08.
Still for that read-out and setting: as for AATGAGGATGACGATGACTGTG, the figure is -0.905.
In the case of TACAGTGTTAAACACCTGGGTC, the sensor-assay potency score (higher = more potent) in the test with SNRNP200 is -1.05.
As for TCTCTTTGGATGCCACACCCTC, the sensor-assay potency score (higher = more potent) in the test with SNCG is -1.21.
Regarding TTGAACTCAGAGGACAATGAGA, the sensor-assay potency score (higher = more potent) with SNRNP200 was -0.903.
For TCCTCTTCTGGTACCACCGAGG, the sensor-assay potency score (higher = more potent) with SNRNP70 is -1.82.
The same measure, in the same setting: as for TAGCGGGAGGTGTCATCGCGGC, the figure is -0.939.
Consider TCAGCTTGGCCTTTCTCTCCAC, for which the sensor-assay potency score (higher = more potent) in the test with SNN was -0.343.
In the case of TACTTGACCAGATTGTTCTTGT, in the test with SNRNP200, the sensor-assay potency score (higher = more potent) was 0.676.
The same measure, in the same setting: next, AATATCGCTCGCATCAACCGGC: 0.041.
For TTTGGATGCCACACCCTCCTGT, the sensor-assay potency score (higher = more potent) with SNCG is -0.0802.
For TTAAGCTCTGTCTCCACTTCTT, in the test with SNRNP70, the sensor-assay potency score (higher = more potent) is -0.388.
With TCCTCTGACTGGCTGATGCGCT, the sensor-assay potency score (higher = more potent) with SNN is -1.54.

The values are drawn from the OligoGym collection.
